Drawing on PubChem BioAssay AID2766 (Sanford-Burnham Center for Chemical Genomics, 2010), this text covers inhibition for 34 compounds.

Some of the results follow. A number with no mark means an inactive call. Activity calls are given as the source filed them. Cut-off read from the data, not from the text of the source: active = inhibition above about 50%; inactive = the rest.

Sequence of Apelin receptor (Homo sapiens) (P35414 whole entry, looked up): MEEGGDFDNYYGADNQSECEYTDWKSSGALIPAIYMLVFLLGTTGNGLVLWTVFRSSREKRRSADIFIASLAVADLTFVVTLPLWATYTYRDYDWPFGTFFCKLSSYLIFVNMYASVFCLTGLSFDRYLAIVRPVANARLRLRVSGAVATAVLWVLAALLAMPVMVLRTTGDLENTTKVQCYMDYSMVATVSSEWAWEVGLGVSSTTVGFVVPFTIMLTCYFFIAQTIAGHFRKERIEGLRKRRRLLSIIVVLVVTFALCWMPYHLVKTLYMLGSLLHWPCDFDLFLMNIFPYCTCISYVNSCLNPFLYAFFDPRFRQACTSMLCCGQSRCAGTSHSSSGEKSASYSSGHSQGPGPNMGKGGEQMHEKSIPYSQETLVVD

The assay addresses Apelin receptor (Homo sapiens) (UniProt P35414). The experiment in a line: apelin receptor inhibitors, beta-arrestin readout – cell-based, luminescence, single concentration, uHTS hits, confirmation (AID 2766). As to conditions: APJ beta-arrestin recruitment, antagonist mode, at 20 µM, active compounds read high. (In general: Recruitment of arrestin is a read-out of receptor activation apart from second messengers.)
Take `CC(CN1CCOCC1)OC(=O)c1ccc(C(C)(C)C)cc1` (centres undefined): the inhibition is 26.5%. On to `CN(C)S(=O)(=O)c1cccc(NC(=S)N/N=C/C(=O)c2ccccc2)c1`, for which the inhibition was 52.4% (active). With `CC(=O)C1=C(O)C(=O)N(c2ccc(S(N)(=O)=O)cc2)C1c1ccccc1F` (centres undefined), the inhibition was 43.9%. For the compound `S=C(NNC(=S)NC1CC2CCC1C2)NC1CC2C=CC1C2` (centres undefined), the inhibition was 49.1%. As for `Cc1cc(/C=N/Nc2ccc([N+](=O)[O-])cn2)c(C)n1-c1cccc(C(=O)O)c1`, the figure is 75.3% (active); as for `CC1CC2=C(CC1/C=N/NC(N)=S)C(C)(C)CCC2` (centres undefined), 103% (active); as for `COc1ccc(NC(=O)/C(Cl)=C(/Cl)S(=O)Cc2ccc(C)cc2)cn1` (centres undefined), 106% (active).

Turning to `CSCCC(NC(=O)COc1ccccc1)C(=O)OCC(=O)c1cc2ccccc2o1` (centres undefined), the inhibition is 87.8% (active).

Turning to `CCc1ccc2c(c1)C1(NN=C(c3ccccc3)S1)C(=O)N2` (centres undefined), the inhibition is 42.9%.

With `O=C1Nc2ccc(Br)cc2/C1=N/N=C/C1=C(N2CCOCC2)C(=C\c2ccccc2)/CC1`, the inhibition is 75.1% (active). Consider `Cc1cccc(-n2c(O)c(C=Nc3ccccc3N)c(=O)[nH]c2=O)c1`, for which the inhibition was 8.93%. On to `COc1ccc(CS(=O)/C(Cl)=C(/Cl)C(=O)Nc2ccc(OC)nc2)cc1` (centres undefined), for which the inhibition is 100% (active).

For the compound `O=C1Nc2ccc([N+](=O)[O-])cc2C1=Nc1cccc(CO)c1`, the inhibition was 72.5% (active).

Consider `O=C(CSc1cccc2cccnc12)N/N=C/c1cccnc1`, for which the inhibition is 43.5%. In the case of `CC(=O)Nc1ccc(NC(=O)c2sc3nc4c(c(-c5ccc(C)cc5)c3c2N)CCC4)cc1`, the inhibition was 5.53%. With `O=[N+]([O-])c1cc(Cl)cc(/C=N/NC(=S)Nc2cc(S(=O)(=O)N3CCOCC3)ccc2Cl)c1O`, the inhibition is 62.4% (active). As for `COC(=O)c1ccc(NCC(=O)c2ccccc2)cc1`, the figure is 63.5% (active). For the compound `COc1cc(NS(=O)(=O)c2ccc3ccccc3c2)c2ncccc2c1`, the inhibition is -7.35%. `O=[N+]([O-])c1ccccc1S(=O)(=O)Nc1cccc2cccnc12`: the inhibition is 4.57%. With `COc1cc(/C=C2/SC(=S)N(Cc3ccccc3)C2=O)cc(OC)c1O`, the inhibition is 94.7% (active). The result for `O=c1ccc2c(-c3ccccc3S(=O)(=O)O)c3ccc(O)c(O)c3oc-2c1O` reads 69.9% (active). As for `CC(C)OC(=O)CN1C(=O)C(=O)c2ccccc21`, the figure is 158% (active).

As for `O=C(CCc1nc2ccccc2c(=O)[nH]1)OCC(=O)c1cccc(Cl)c1`, the inhibition was 37.2%.

As to `Oc1ccc(N=Nc2nccs2)c(O)c1`, the inhibition is 79.8% (active).

Regarding `O=C(CCl)NNc1cccc(Cl)n1`, the inhibition is 145% (active). As to `COc1cc(/C=N\NC(=O)CNC(=O)c2cccc([N+](=O)[O-])c2)ccc1O`, the inhibition was 2.71%. The result for `COc1cccc2sc(Nc3nc(C)c(C(C)=O)s3)nc12` reads 94% (active); that for `COc1cc(/C=C(\C#N)c2nc3c(s2)CC(C)CC3)ccc1O` (centres undefined), 44.7%; that for `CC(=O)/C(=N\Nc1ccc(Cl)cc1Cl)Sc1cccc2cccnc12`, 78% (active). On to `Cc1csc(NC(=S)Nc2cccc(Cl)c2)n1`, for which the inhibition was 55.8% (active). `CN1/C(=c2/s/c(=C3/C(=O)N(c4ccccc4)NC3=Nc3ccccc3)n(C)c2=O)C(C)(C)c2ccccc21`: the inhibition is 55.3% (active). Turning to `O=[N+]([O-])c1c(NCCO)cc(Sc2nc3ccccc3s2)c2nonc12`, the inhibition is 105% (active). As for `Cc1cccc2cc3c(N)c(C(=O)N4CCCc5ccccc54)sc3nc12`, the figure is 47.9%. On to `CCOC(=O)c1cnc(Nc2nc3ccccc3o2)nc1CSC(=S)N1CCCCC1`, for which the inhibition is -22.6%.

As a reminder, the inhibition is the relative decrease from the control value, in per cent.
